Inconclusive results are not listed. Active and inactive are the calls of the source.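 Rule for the calls, unless noted: active = viability at or below 27.92% in each of two runs, the all-compound median minus 4 SD; inconclusive = no clear call, values can overlap the other calls; inactive = the rest.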
Assays:
[1] = reducers of endogenous Her2 protein level, primary screen, SKBR3 breast tumor cells, AlphaScreen, ATP viability (AID 461;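 active = Her2 level under about 52% in both replicate screens, with viability over 70% of control, limit read from the data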;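 for Her2 level: lower value means less Her2 protein in the cells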;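 for viability: percent of carrier control wells set as 100% viability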); conditions: 18-24 h, measured here: SKBR3 viability, ATP luminescence, at 10 µM
[2] = target: Receptor tyrosine-protein kinase erbB-2 (Homo sapiens) (UniProt P04626); assay: as above; conditions: 18-24 h, at 10 µM, stronger effect = lower value
[3] = SK-BR-3 cell growth inhibitors, pilot screen, 24 h, human (AID 572;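 active = viability at or below 10% of carrier control in both of two separate runs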;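 note: compound exposure lasted between 18 and 24 h rather than exactly 24 h; 100% = carrier-treated control wells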); conditions: SK-BR-3 viability, CellTiter-Glo luminescence, at 10 µM, stronger effect = lower value
[4] = HUVEC growth inhibition – cell-based, human, primary screen (AID 575;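 active = viability at or below 30% in both replicate assays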;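 note: 100% = median of untreated cell wells with 0.1% DMSO on each plate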); conditions: HUVEC proliferation, CellTiter-Glo luminescence, 72 h; at 10 µM; stronger effect = lower value
[5] = growth inhibitors of H69AR lung tumor, primary screen, human, duplicate replicates (AID 580;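 active = viability at or under a set limit in both replicates, limit being median viability minus 3 SD, cut at about 48% in these data, passing the limit was not always enough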;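 note: 100% = mean luminescence of untreated wells and 0% = no signal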); conditions: H69AR lung tumor cells viability, ATP luminescence, 72 h; at 10 µM; stronger effect = lower value
[6] = reversal of MRP1-mediated doxorubicin resistance, pilot screen, H69AR cells, doxorubicin co-treatment (AID 601;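 active = viability loss from added drug above about 55%, and viability with drug at most 40%, in both replicates, limit read from the data, passing the limit was not always enough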); conditions: CellTiter-Glo, 72 h, at 10 µM; for differential viability (reversal): stronger effect = higher value
[7] = 384-well plate pilot, post-Golgi transport modulator project, inhibition of yeast transport mutant growth (AID 636; in the data active = inhibition above about 31%); conditions: absorbance 615 nm, about 18 h, stronger effect = higher value
[8] = growth suppression of yeast trafficking mutant, preliminary HTS, modulators of trafficking downstream of Golgi apparatus project, 1536-format plate, OD 615 nm (AID 637; in the data active = inhibition above about 30%); conditions: yeast transport mutant growth, absorbance 615 nm, 18 h; stronger effect = higher value
[9] = OD615 S. cerevisiae growth inhibition, permissive medium, pilot counter-assay, permissive growth control for S. cerevisiae lifespan shortening project (AID 705;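 active = growth inhibition above 25% in both replicates, a cutoff set 3 SD above the mean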); conditions: OD615, 24 h, at 10 µM, stronger effect = higher value
[10] = Restrictive medium S. cerevisiae growth inhibition, OD615, pilot screen of yeast lifespan reduction project, restrictive growth control (AID 706;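 active = growth inhibition above a set limit, 3 SD over mean compound inhibition, in both replicates, cut at about 43% in these data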;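 note: modified DeaD lifespan yeast strain shifted to restrictive glucose medium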); conditions: OD615, 48 h, at 10 µM, stronger effect = higher value
[11] = viability gain of MRP-1-high H69AR cells under doxorubicin, pilot screen, MRP-1 activator project, CellTiter-Glo, duplicate (AID 807;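 active = viability increase at or above a cutoff of the median across tested compounds plus 3 SD, cut at about 8.5% in these data, passing the limit was not always enough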;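 note: compound pretreatment 18-22 h then 72 h combined with doxorubicin; 0% = doxorubicin alone and 100% = vehicle without doxorubicin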); conditions: H69AR viability with doxorubicin, CellTiter-Glo luminescence; at 10 µM; stronger effect = higher value
[12] = growth suppression of beta-catenin knockout HCT116, pilot screen, human colon tumor cells (AID 823;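 active = cell viability at or below a set limit in both duplicate runs, the limit being the all-compound median minus 4 SD, cut at about 23% in these data, passing the limit was not always enough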;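 note: 0% = wells killed by 20 µM Hyamine and 100% = untreated DMSO cell wells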); conditions: CellTiter-Glo, 60 h, at 10 µM, stronger effect = lower value
[13] = growth suppression of PTEN-deleted HCT116, pilot screen, cell-based, HCT116 clonal line, CellTiter-Glo (AID 824); conditions: 60 h, at 10 µM, stronger effect = lower value;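 note: 0% = 20 µM Hyamine control and 100% = vehicle cell control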
[14] = inhibitors of the yeast RAM network, pilot screen, dse1pr::URA3 reporter, 5-FOA selection (AID 869;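 active = inhibition over a set limit, the all-compound mean plus 3 SD, in both replicate runs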;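 note: 0% = DMSO wells with no growth and 100% = 10 µM 1-NA-PP1 with full growth; RAM network block rescues cells from 5-FOA so hits raise OD615 growth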); conditions: S. cerevisiae dse1pr::URA3 5-FOA growth, OD615, 2 d; at 10 µM; stronger effect = higher value; strain carries analog-sensitive mutant Cbk1 kinase
[15] = RAM signaling pathway blockade in yeast – S. cerevisiae, Pdr1DBD-CYC8 efflux-inhibited sensitized strain, primary screen (AID 1298;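 active = RAM network inhibition above 8.4% in each of two replicates, 3 SD over the compound average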;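 note: 0% = DMSO untreated cells without growth and 100% = 10 µM 1-NA-PP1 full growth; higher means more yeast growth rescued from 5-FOA killing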); conditions: S. cerevisiae cbk1-as DSE1-URA3 strain, 5-FOA growth OD615, 2 d; at 50 µM; stronger effect = higher value
[16] = H69AR cells + 2 uM doxorubicin, measured here: viability with 2 uM doxorubicin, stronger effect = lower value
[17] = H69AR cells, compound alone cytotoxicity

Receptor tyrosine-protein kinase erbB-2 (Homo sapiens), sequence (P04626 whole entry, looked up): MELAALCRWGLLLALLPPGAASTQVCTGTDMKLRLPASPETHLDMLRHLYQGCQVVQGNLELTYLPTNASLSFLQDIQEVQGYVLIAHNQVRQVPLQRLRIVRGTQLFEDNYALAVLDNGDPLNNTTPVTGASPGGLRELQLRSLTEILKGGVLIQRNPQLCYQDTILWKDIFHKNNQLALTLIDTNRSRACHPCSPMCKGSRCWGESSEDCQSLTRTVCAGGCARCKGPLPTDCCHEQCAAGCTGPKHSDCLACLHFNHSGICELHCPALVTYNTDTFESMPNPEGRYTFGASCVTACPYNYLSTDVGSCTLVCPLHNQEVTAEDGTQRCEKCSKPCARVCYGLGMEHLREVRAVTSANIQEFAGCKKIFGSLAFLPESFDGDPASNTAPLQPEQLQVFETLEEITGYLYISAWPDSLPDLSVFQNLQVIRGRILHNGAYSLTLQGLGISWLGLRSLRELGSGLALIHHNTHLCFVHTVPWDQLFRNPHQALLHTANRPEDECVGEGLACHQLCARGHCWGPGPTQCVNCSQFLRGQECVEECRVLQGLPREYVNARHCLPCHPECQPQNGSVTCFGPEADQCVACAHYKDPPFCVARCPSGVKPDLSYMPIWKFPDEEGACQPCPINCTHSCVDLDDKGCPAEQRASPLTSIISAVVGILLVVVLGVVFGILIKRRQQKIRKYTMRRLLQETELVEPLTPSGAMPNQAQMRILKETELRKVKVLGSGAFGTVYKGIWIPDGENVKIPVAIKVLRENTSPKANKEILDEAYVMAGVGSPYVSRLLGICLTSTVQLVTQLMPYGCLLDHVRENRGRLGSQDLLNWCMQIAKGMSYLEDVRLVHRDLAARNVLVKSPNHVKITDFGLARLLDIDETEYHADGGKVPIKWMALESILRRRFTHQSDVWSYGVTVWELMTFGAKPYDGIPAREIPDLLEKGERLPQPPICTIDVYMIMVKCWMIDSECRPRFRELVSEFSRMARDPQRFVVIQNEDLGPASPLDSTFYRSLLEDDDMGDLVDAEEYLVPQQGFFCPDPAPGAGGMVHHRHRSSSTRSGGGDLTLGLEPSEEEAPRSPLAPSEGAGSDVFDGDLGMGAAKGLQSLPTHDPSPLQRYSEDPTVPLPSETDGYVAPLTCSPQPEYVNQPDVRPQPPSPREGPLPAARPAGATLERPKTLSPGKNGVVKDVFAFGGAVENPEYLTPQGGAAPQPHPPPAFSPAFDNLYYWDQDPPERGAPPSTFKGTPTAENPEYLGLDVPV

| SMILES | viability [1] | Her2 level [2] | viability [3] | viability [4] | viability [5] | differential viability (reversal) ([6]; H69AR cells + 2 uM doxorubicin) | viability [6, 16] | viability [6, 17] | inhibition [7] | inhibition [8] | growth inhibition [9] | growth inhibition [10] | viability increase [11] | viability [12] | viability [13] | inhibition [14] | RAM network inhibition [15] |
| --- | --- | --- | --- | --- | --- | --- | --- | --- | --- | --- | --- | --- | --- | --- | --- | --- | --- |
| Cc1ccc(-c2noc(CN3C(C)CCCC3C)n2)cc1 (centres undefined) | 93.5% | 100% (inactive) | 93.5% (inactive) | 114% (inactive) | 89.3% (inactive) | 5.67% (inactive) | 83.7% | 89.3% | -3.73% (inactive) | 2.33% (inactive) | -3.56% (inactive) | 4.79% (inactive) | 3.23% (inactive) | 98.8% (inactive) | 95.9% (inactive) | 0.67% (inactive) | 4.84% (inactive) |
| Cc1ccc(C)c(NC(=O)CSc2nnc(-c3ccccc3)o2)c1 | 89.5% | 104% (inactive) | 89.5% (inactive) | 111% (inactive) | 89.6% (inactive) | 9.51% (inactive) | 80.1% | 89.6% | -6.4% (inactive) | -4.5% (inactive) | -4.45% (inactive) | -0.695% (inactive) | 1.83% (inactive) | 95.9% (inactive) | 97.2% (inactive) | 0.49% (inactive) | 1.79% (inactive) |
| CCCn1c(NCc2cc(C)ccc2O)nc2ccccc21 | 94.5% | 106% (inactive) | 94.5% (inactive) | 69.4% (inactive) | 77.9% (inactive) | 1.94% (inactive) | 76% | 77.9% | -1.73% (inactive) | 9.68% (inactive) | -4.45% (inactive) | -8.17% (inactive) | -4.6% (inactive) | 53.6% (inactive) | 60.1% (inactive) | -0.08% (inactive) | 0.33% (inactive) |
| CCOC(=O)N1CCN(C(=O)CSc2nnc(-c3cccc(Cl)c3)o2)CC1 | 82.5% | 96.5% (inactive) | 82.5% (inactive) | 86.1% (inactive) | 93.9% (inactive) | 7.46% (inactive) | 86.4% | 93.9% | 0.13% (inactive) | -2.95% (inactive) | -6.25% (inactive) | -10.5% (inactive) | -0.22% (inactive) | 105% (inactive) | 100% (inactive) | 2.61% (inactive) | 2.71% (inactive) |
| CN1CCN(CC(=O)N2c3ccccc3C(C)(c3ccccc3)CC2(C)C)CC1 (centres undefined) | 87% | 103% (inactive) | 87% (inactive) | 78.8% (inactive) | 65.8% (inactive) | -31.3% (inactive) | 97.1% | 65.8% | -0.38% (inactive) | 2% (inactive) | -9.57% (inactive) | -2.67% (inactive) | -6.54% (inactive) | 49.1% (inactive) | 50.7% (inactive) | 0.685% (inactive) | 1.99% (inactive) |
| CCCNC(=O)C1CC(=O)N(c2ccc(OCC(=O)Nc3cc(C)cc(C)c3)cc2)C1 (centres undefined) | 112% | 122% (inactive) | 112% (inactive) | 80.5% (inactive) | 95.6% (inactive) | 4.41% (inactive) | 91.2% | 95.6% | -0.53% (inactive) | -4.33% (inactive) | -14.5% (inactive) | -25.6% (inactive) | -4.47% (inactive) | 92% (inactive) | 90.4% (inactive) | 2.06% (inactive) | 4.16% (inactive) |
| O=C(NCc1ccc(F)cc1)c1cc2ccccn2n1 | 84% | 98.5% (inactive) | 84% (inactive) | 99% (inactive) | 98.2% (inactive) | 17.5% (inactive) | 80.6% | 98.2% | -2.95% (inactive) | 4.5% (inactive) | 1.54% (inactive) | 3.24% (inactive) | -0.54% (inactive) | 99% (inactive) | 89.8% (inactive) | 0.47% (inactive) | 1.1% (inactive) |
| CCCCCn1c(=O)[nH]c2cc(C(=O)NCCN3CCOCC3)ccc2c1=O | 99.5% | 88% (inactive) | 99.5% (inactive) | 114% (inactive) | 105% (inactive) | 16.1% (inactive) | 88.5% | 105% | -7.03% (inactive) | 0.33% (inactive) | -26.4% (inactive) | -10.6% (inactive) | -0.3% (inactive) | 92.5% (inactive) | 87.9% (inactive) | 1.83% (inactive) | 5.23% (inactive) |
| Cc1nnc(SCCn2c(N3CCC(Cc4ccccc4)CC3)nc3c2c(=O)[nH]c(=O)n3C)s1 | 82.5% | 93.5% (inactive) | 82.5% (inactive) | 78.1% (inactive) | 79.4% (inactive) | 8.24% (inactive) | 71.1% | 79.4% | -5.21% (inactive) | -5.56% (inactive) | -2.44% (inactive) | 5.62% (inactive) | -4.95% (inactive) | 78.6% (inactive) | 75.7% (inactive) | 3.93% (inactive) | 5.98% (inactive) |
| COc1ccc(C2CC(=O)C(C=NCCCN3CCOCC3)=C(O)C2)cc1 (centres undefined) | 84.5% | 82.5% (inactive) | 84.5% (inactive) | 102% (inactive) | 99.3% (inactive) | 12.8% (inactive) | 86.5% | 99.3% | -1.15% (inactive) | -1.33% (inactive) | -0.615% (inactive) | 1.58% (inactive) | 0.71% (inactive) | 103% (inactive) | 101% (inactive) | 2.07% (inactive) | 3.01% (inactive) |
| CC(c1ccccc1)n1cnc2ccccc21 (centres undefined) | 82% | 104% (inactive) | 82% (inactive) | 93.4% (inactive) | 93.5% (inactive) | 0.135% (inactive) | 93.3% | 93.5% | -1.15% (inactive) | 0.33% (inactive) | -3.42% (inactive) | 0.48% (inactive) | -1.05% (inactive) | 103% (inactive) | 95.2% (inactive) | -0.115% (inactive) | 0.83% (inactive) |
| O=C1C/C(=C/NCc2ccccc2)C(=O)N1 | 93% | 111% (inactive) | 93% (inactive) | 95.5% (inactive) | 97.2% (inactive) | -4.96% (inactive) | 102% | 97.2% | 2.08% (inactive) | -9% (inactive) | -6.49% (inactive) | 0.205% (inactive) | 0.43% (inactive) | 99.7% (inactive) | 102% (inactive) | 1.04% (inactive) | 2.77% (inactive) |

From PubChem BioAssay
